Assay outcomes as filed in PubChem.
Hits are enriched below; roughly 5.3% of the tested compounds scored in any of these assays.
TDP1 block: inhibitors of human tyrosyl-DNA phosphodiesterase TDP1; Q9NUW8; recombinant TDP1, AlphaScreen DNA substrate cleavage; Potency, µM (top dose mostly 130 µM), most hits filed as inhibitors; 350,000 tested, 0.28% active; further: nearly all actives have a fitted effect of over 40% in size
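AlphaScreen read-out: signal falls as enzyme removes the 3' tyrosine-FITC from a 5'-biotinylated DNA oligo (15 nM, 5 min, RT). Enzyme was E. coli-made recombinant Tdp1 at 1 nM, exposed to compound for 15 min beforehand; beads 10 ug/ml, 10 min.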
JMJD2A Tudor: inhibitors of human JMJD2A Tudor domain; O75164; AlphaScreen JMJD2A-Tudor / H3K4me3 peptide binding; Potency, µM (series often up to 114 µM), usual class: inhibitors; 390,000 tested, 4.4% active; further: nearly all actives have a fitted effect of over 50% in size
CtBP-E1A blk: inhibitors of CtBP/E1A interaction. 340,000 tested, 0.49% active. AlphaScreen GST-E1A/His-CtBP binding, 1536-well; hits give low values. activity change, % (test concentration not listed); in the data active means activity change below about -65%; inconclusive means mostly about -30% to -63%
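Homogeneous bead-based format: GST-tagged E1A captured on glutathione donor beads, His-tagged CtBP on nickel acceptor beads; compounds precede bead addition by 2 h at 37 °C.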
HP1b binding inh: blocks HP1-beta chromodomain binding to methylated histone tails; P83916; AlphaScreen HP1-beta / biotin-H3K9me3 peptide binding; Potency, µM (highest dose often 114 µM), most hits filed as inhibitors; 390,000 tested, 0.56% active; further: nearly all actives have a fitted effect of over 70% in size
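AlphaScreen: HP1-beta (50 nM) preformed 30 min with biotin-H3(1-18)K9me3 peptide (50 nM) in PBS pH 7.4, 0.01% Tween-20. Compound added for 30 min at RT, then streptavidin donor/nickel chelate acceptor beads (10 ug/mL) for 30 min.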
BAZ2B block: BAZ2B (human) inhibition. Q9UIF8. AlphaScreen BAZ2B-H3K14Ac peptide displacement. Potency, µM (highest dose often 114 µM), hits mostly inhibitors. 360,000 tested, 4.4% active. AID 504333; further: nearly all actives have a fitted effect of over 60% in size
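In this displacement format the biotinylated H3(5-23) peptide acetylated at Lys14 serves as ligand at 50 nM, with BAZ2B at 50 nM in PBS pH 7.4 containing 0.01% Tween-20. Donor and acceptor beads are 10 ug/mL final.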
Six1-Eya2 blk: Six1/Eya2 interaction inhibition. Q15475+O00167. AlphaScreen GST-Six1/His-Eya2 binding, biochemical; hits give low values. activity change, % (test concentration not listed). 360,000 tested, 0.56% active; in the data active means activity change below about -65%; inconclusive means mostly about -30% to -63%
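Compounds are tested against tagged Six1 and Eya2 proteins bridged by glutathione donor and nickel acceptor beads; after a one-hour incubation at 37 °C without light, AlphaScreen emission is recorded.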
A number is an active result; i = inactive; ? = inconclusive; nt = not tested or not shown; [ ] = another dose, or the depositor's remark. Unless noted, the call rests on the fitted dose curve; in most records, active means well fitted inhibition curve with a large enough effect; inconclusive means small, poorly fitted or top-dose-only effect; inactive means no such curve, though single readings can be large or run the other way.

SMILES | TDP1 block | JMJD2A Tudor | CtBP-E1A blk | HP1b binding inh | BAZ2B block | Six1-Eya2 blk
CCOc1nc(Nc2ccc(OC)c(Cl)c2)nc(N2CCN(c3ccc(OC)cc3)CC2)n1 | i | 35µM | ? | ? | 11µM | ?
Cc1cc(Nc2ccc(O)cc2)ccc1N | i | ? | nt | 11.2µM | 6.31µM | nt
Nc1nc2c(ncn2C2OC(COC(=O)c3ccccc3)C(OC(=O)c3ccccc3)C2OC(=O)c2ccccc2)c(=O)[nH]1 (stereo not drawn) | i | nt | nt | nt | nt | nt
NCCSSCCN | i | i | i | 12.6µM | i | i
c1ccc(-c2cnc(-c3ccccc3)nc2)cc1 | i | i | i | i | i | i
CC(=O)c1ccc(NC(=O)C(C)n2nc(-c3ccccc3)ccc2=O)cc1 (stereo not drawn) | i | i | nt | i | i | nt
COc1ccc(NC(=S)N/N=C/c2cccn2Cc2ccc(F)cc2Cl)cc1 | i | 28.2µM | i | ? | 17.8µM | ?
COc1ccc(/C=N/NC(=O)c2[nH]c3ccc(Cl)cc3c2-c2ccccc2)c(C(=O)O)c1OC | nt | ? | ? | i | i | -71.6
CC(C)Oc1cccc(C(=O)NC(=S)Nc2cccc(NC(=O)c3ccccc3Cl)c2)c1 | i | i | i | i | i | i
COc1ccc(N2CCN(C(c3cccs3)C(C)NC(=O)C(=O)N3CCCC3)CC2)cc1 (stereo not drawn) | i | ? | i | i | 40µM | i
O=[N+]([O-])c1ccc(Cl)c(/C=N/N2CCN(c3ccccc3)CC2)c1 | i | 10µM | i | ? | 11µM | ?
Cc1cccc(CNC(=O)c2cc3cc(S(=O)(=O)N4CCCCC4)ccc3n2C)c1 | i | i | nt | i | i | nt
CCCN(CCC)CC(O)Cn1cc(/C=C/C(=O)c2ccc(OC)cc2)c2ccccc21 (stereo not drawn) | i | 45µM | nt | i | ? | nt
O=C(CSc1nc2sc3c(c2c(=O)n1-c1ccccc1)CCCC3)NCc1ccco1 | i | i | i | i | i | i
Cc1coc2cc3oc(=O)c(CC(=O)NCc4cccc(Cl)c4)c(C)c3cc12 | i | i | nt | i | i | nt
O=C(c1cc2ccccc2oc1=O)N(Cc1ccco1)Cc1cccs1 | i | i | i | i | i | i
Cc1[nH]c2ccccc2c1SCCNC(=O)c1ccc(F)cc1 | i | ? | nt | i | i | nt
COCc1cc(=O)[nH]c(Nc2nc3ccccc3o2)n1 | i | 79µM | -85 | i | 40µM | -74
Cc1ccc2c(CC(=O)N3CCN(c4cccc(Cl)c4)CC3)coc2c1C | i | i | nt | i | i | nt
CCn1c(O)c(/C=N/n2cnnc2)sc1=S | i | 56µM | i | i | ? | i
COc1cccc(CNC(=O)c2cccc(N3CCCS3(=O)=O)c2)c1 | i | i | nt | i | i | nt
Cc1cccc(OCC(O)CN2CC3(C)CC2CC(C)(C)C3)c1 (stereo not drawn) | i | 18µM | i | i | ? | i
CC1Cc2c(COc3ccccc3)nc3c(c2CO1)CN(CCOc1ccccc1)CC3 (stereo not drawn) | i[21 µM] | nt | nt | nt | nt | nt
COc1ccccc1CCNC(=O)COc1cccc2c1OC(C)(C)C2 | nt | i | i | i | i | i
COc1cc(Cl)c(C)cc1NC(=O)Cn1c2ncccc2c(=O)n1-c1ccccc1 | i | ? | nt | i | i | nt
SMILES | TDP1 block | JMJD2A Tudor | CtBP-E1A blk | HP1b binding inh | BAZ2B block | Six1-Eya2 blk
Cc1nc2c(nnn2Cc2ccccc2Cl)c(=O)[nH]1 | nt | i | nt | i | i | i
Cc1ccnc(Nc2nc(-c3c(C)nc4sccn34)cs2)c1 | i | ? | -78.3 | i | 44.7µM | -68.1
CCN(CC)CCn1c(=N)n(CCOc2ccccc2Cl)c2ccccc21 | i | i | nt | i | ? | nt
COc1ccc(C(=O)NCC(c2cccnc2)N2CCc3ccccc3C2)cc1 (stereo not drawn) | i | i | nt | i | i | nt
Cc1ccc2nc(-c3ccc(N4CCOCC4)cc3)c(Nc3ccccc3C)n2c1 | i | 14.1µM | nt | ? | 10µM | nt
Nc1c(-c2nc(-c3ccncc3)no2)nnn1CC(=O)Nc1ccccc1 | i | i | nt | i | i | nt
CCOc1ccc(NC(=O)CCN2CCN(S(=O)(=O)c3ccc(Cl)cc3)CC2)cc1 | i | i | i | i | i | i
O=c1c2ccccc2sn1-c1cc(S(=O)(=O)N2CCOCC2)ccc1N1CCCC1 | i | 22µM | i | i | 14µM | i
O=[N+]([O-])c1cccc(-c2ccc(C(=S)N3CCOCC3)o2)c1 | i | 45µM | i | ? | 28µM | i
COc1ccc2cc3cc(C(=O)Nc4cc(C)c(Cl)cc4OC)oc3nc2c1 | i | i | nt | i | nt | nt
O=c1c2[nH]c3ccsc3c2cnn1Cc1ccccc1F | nt | i | nt | nt | nt | nt
Cc1cc2c(s1)c1cnn(Cc3cc(F)cc(F)c3)c(=O)c1n2C | nt | i | nt | nt | nt | nt
CCC(CC)C(=O)Nc1cccc(C(=O)NCc2ccco2)c1 | i | ? | i | i | 56.2µM | i
COc1ccc(NC(=O)c2sc3nc4c(c(-c5ccc(OC)cc5)c3c2N)C(=O)CC(C)(C)C4)cc1 | nt | i | nt | i | i | nt
Cc1[nH]c(=S)c(C#N)c(C)c1CCC#N | nt | 20µM | i | i | i | i
Fc1ccc(-n2c(-c3cc(C4CC4)[nH]n3)n[nH]c2=S)cc1Cl | nt | 79.4µM | i | i | ? | i
Cc1cc(C)c(NC(=O)Cc2csc(C)n2)c(Cl)c1 | i | i | nt | i | i | nt
C=CCc1cccc(Cl)c1OCCCNC1CCCC1 | nt | 50.1µM | nt | i | ? | i
COc1ccc(NC(=O)Cc2ccc(C)cc2)cc1S(=O)(=O)N1CCCCC1 | i | i | nt | i | i | i
COc1ccc2c(c1)O[C@H](c1ccc3c(c1)OCO3)[C@@H](OC(=O)Nc1ccc(C)c(Br)c1)C2=O | i | nt | nt | nt | nt | nt
Cc1ccc(C)c(N2CCN(C3(c4ccccc4)C(=O)c4ccccc4C3=O)CC2)c1 | i[12.3 µM] | ? | nt | i | 6.3µM | nt
CC(=O)Nc1ccc(SCC(=O)c2cc(C)n(-c3ccccc3)c2C)cc1 | i | i | i | i | 44.7µM | i
O=C(c1cccc(F)c1)N1CCN(Cc2ccc3c(c2)OCO3)CC1 | nt | 1µM | i | ? | 50µM | i
CCSS(=O)(=O)c1cccc2cccnc12 | i | 1.1µM | -90 | ? | 22µM | -91
CC1CCCCN1S(=O)(=O)c1ccc(C(=O)Nc2nnc(C3=COCCO3)o2)cc1 (stereo not drawn) | i | i | i | i | 89µM | i
CCOc1ccc(NC(=O)CSc2ncc3c(n2)-c2ccccc2N(Cc2ccccc2C)S3(=O)=O)cc1 | i | i | nt | i | i | nt
O=C(Cn1nc(N2CCN(c3ccccc3)CC2)ccc1=O)NCc1ccccc1F | i | i | nt | i | i | nt
Cc1c(N=C(N)/N=C(\N)Nc2ccc(Br)cc2)c(=O)n(-c2ccccc2)n1C | i | 31.6µM | i | i | i | i
COc1cccc(C(=O)NC(=S)Nc2ccc3oc(=O)ccc3c2)c1 | i | i | i | i | i | i
